“And” between values parts separate entries of the source, which are not always exact repeats. Identical values can stand only once. In all, about 16,000 compounds went through this assay and about 5,800 (36%) were called active. Inconclusive results (about 23%) are left out. The call rests on the fitted dose curve; in most records, active means well fitted curve in the direction sought with a large enough effect; inconclusive means small, poorly fitted or top-dose-only effect, or effect the other way; inactive means no such curve, though single readings can be large or run the other way. The list shows a part of the results. Some structures have more than one record in an assay (separate samples or runs), and their calls can disagree.
target: Cytochrome P450 2C19 (Homo sapiens) (UniProt P33261); assay: Cytochrome panel assay with activity outcomes; conditions: recombinant CYP, pro-luciferin dealkylation, luminescence, p450-cyp2c19; series mostly up to 57.1 µM; activity, negative = inhibition: at the top concentration
On the % scale 0 is the no-effect control and ±100 the full control effect.

Cytochrome P450 2C19 (Homo sapiens), sequence (P33261 whole entry, looked up): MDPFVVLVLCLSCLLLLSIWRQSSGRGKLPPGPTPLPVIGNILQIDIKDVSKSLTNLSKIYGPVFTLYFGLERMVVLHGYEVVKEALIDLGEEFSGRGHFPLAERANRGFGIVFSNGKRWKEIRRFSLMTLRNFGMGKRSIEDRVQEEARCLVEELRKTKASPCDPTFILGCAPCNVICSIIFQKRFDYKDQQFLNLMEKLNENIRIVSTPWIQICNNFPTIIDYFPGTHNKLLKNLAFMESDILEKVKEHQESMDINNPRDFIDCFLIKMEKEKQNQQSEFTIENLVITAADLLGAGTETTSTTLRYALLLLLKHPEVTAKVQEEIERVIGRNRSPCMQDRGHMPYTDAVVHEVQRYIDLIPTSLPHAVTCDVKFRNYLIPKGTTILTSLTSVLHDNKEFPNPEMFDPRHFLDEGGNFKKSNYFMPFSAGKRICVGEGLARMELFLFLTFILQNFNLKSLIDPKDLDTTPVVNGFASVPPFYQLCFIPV

SMILES | activity, negative = inhibition | AC50
Cc1ccc(S(=O)(=O)NCc2ccccc2)cc1 | -39.9% (inactive) | –
Cc1cccc(Cc2c(C)nc3nc(SCC(=O)NCc4ccco4)nn3c2C)c1 | – | 5.01 µM (active)
CCOC(=O)c1ccc(N/C(=N\S(=O)(=O)c2ccccc2C)c2ccccc2)cc1 | – | 7.94 µM (active)
S=C(NCc1ccco1)N1CCN(Cc2ccco2)CC1 | – | 15.8 µM (active)
COc1cc(/C=C/C(=O)O)cc(S(=O)(=O)NCCCO)c1OC | 5.71% (inactive) | –
CC(C)OC(=O)c1cc2ccccc2oc1=O | – | 15.8 µM (active)
COC(=O)c1c(-c2ccc3ccccc3c2)csc1NC(=O)Cc1ccc(OC)c(OC)c1 | – | 1.41 µM (active)
O=C(CN1CCN(Cc2ccccc2)CC1)N1CCCc2c1c(=O)oc1ccc(O)cc21 | – | 3.55 µM (active)
Cc1cc(C)c(S(=O)(=O)NNC(=O)C2CCN(Cc3ccccc3)CC2)c(C)c1 | -18.9% (inactive) | –
CC(=O)N1CCC[C@@]2(CCN(c3ncccn3)C2)C1 | -0.379% (inactive) | –
CCc1ccc(N2C(=O)c3ccc4c5c(ccc(c35)C2=O)CC4)cc1 | – | 3.16 µM (active)
COc1ccc(-c2csc(N3C(=N)SCC3=O)n2)cc1 | -31.8% (inactive) | –
O=C(Nc1ccccc1C(=O)O)c1ccc2ccccc2n1 | -22.5% (inactive) | –
CCCCSc1nnc(-c2ccc(C)cc2)n1C | – | 14.1 µM (active)
O=C(CNCCO)N1CCc2ccccc21 | -20.5% (inactive) | –
N#Cc1ccc(CN2CC3(CCN(C(=O)c4cccc(F)c4)CC3)C2)cc1 | – | 2 µM (active)
COc1ccc(-n2c(=O)cnc3cnc(N4CCNCC4)nc32)cc1 | -4.4% (inactive) | –
CC[C@@H](c1ccccc1)n1c(=O)n2n(c1=O)[C@H]1[C@H](O)[C@H]3O[C@@H]3/C(=N/OC/C=C(\C)CCC=C(C)C)[C@@H]1CC2 | -35.5% [at 11.4 µM] (inactive) | –
Cc1scc2c1N(C(=O)CN1CCN(C)CC1)c1ccccc1NC2=O | – | inactive and 3.98 µM (active)
CCOC(=O)Cc1csc(NC(=O)c2c(-c3c(Cl)cccc3Cl)noc2C)n1 | – | 3.55 µM (active)
C/C(=N\NC(=O)CSCc1ccc(Cl)cc1)c1ccc2c(c1)OCCO2 | – | 1.26 µM (active)
CC(=O)N[C@@H](c1ccccc1)[C@]1(C)C[C@H]1[C@@H](C)C(=O)Nc1ccc2ccccc2c1 | – | 0.398 µM (active)
Cn1cc(-c2nc3cnc(Oc4cccc(Cl)c4)nc3n(CCC#N)c2=O)c2ccccc21 | -28% (inactive) | –
COc1ccc(-n2c(=O)c(-c3cccs3)nc3cnc(Oc4ccccc4)nc32)cc1 | -6.86% (inactive) | –

SMILES | activity, negative = inhibition | AC50
NS(=O)(=O)c1cc2c(cc1Cl)=NC(CCC(=O)O)=NS=2(=O)O | 22.1% [at 11.4 µM] (inactive) | –
COc1ccccc1CCn1c(=O)c(-c2ccc(F)c(F)c2)nc2cncnc21 | – | 1.26 µM (active)
CC[C@]1(C)CC(=O)NC1=O | – | inactive
COc1ccc(/C=C/C(=O)Nc2ccccc2C(=O)N2CCCC2)cc1 | -26.3% (inactive) | –
COc1ccc(F)cc1S(=O)(=O)NC(Cc1ccccc1)C(N)=O (stereo not drawn) | – | 7.08 µM (active)
O=C(NNC(=S)Nc1ccccc1)C1CC1 | -32.8% (inactive) | –
O=C(c1cccc(F)c1)N1CCC2(CCCN(c3cccc(-c4ccccc4)c3)C2)CC1 | – | 7.94 µM (active)
CC(=O)N(/N=C1\Sc2ccccc2C1=O)c1ccccc1 | – | 3.16 µM (active)
CCCCCC/C(C)=C1/SC(=S)NC1=O | – | 3.55 µM (active)
Cc1cccc(N2CCN(CC(=O)Nc3ccc(-n4cnnn4)cc3)CC2)c1C | -15% (inactive) | –
COc1ccc(NC(=O)CCSc2cc(C)c3ccccc3n2)cc1 | – | 7.94 µM (active)
O=c1[nH]c2cc(Cl)ccc2c(O)c1-c1ccc(Oc2ccccc2)cc1 | 10.8% (inactive) | –
CC1(C)O[C@@H]2O[C@H]([C@@H]3COC(C)(C)O3)[C@H](N)[C@H]2O1 | 14.5% [at 11.4 µM] (inactive) | –
O=C(c1csnn1)N1CCC2(CCCN(Cc3ccccc3)C2)CC1 | 2.09% (inactive) | –
Cc1noc(C)c1C(=O)N1CCC[C@@]2(CCN(Cc3ccccc3)C2)C1 | -4.3% (inactive) | –
C#CCn1c(S(=O)(=O)Cc2ccc(OC)cc2)nc(-c2ccccc2)c1-c1ccccc1 | – | 2.24 µM (active)
CCCN1C[C@H](CSC)C[C@H]2c3cccc4[nH]cc(c34)C[C@@H]21 | -6.92% [at 25.6 µM] (inactive) | –
COc1ccccc1CCn1c(=O)c(-c2cccc(F)c2)nc2cncnc21 | – | 1 µM (active)
O=S(=O)(O)[C@@H](CO)c1ccccc1 (tested in a mixture with another compound) | -9.78% [at 11.4 µM] (inactive) | –
O=C(c1ccccc1NS(=O)(=O)c1cccc([N+](=O)[O-])c1)N1CCOCC1 | -8.87% (inactive) | –
COc1ccc(OC)c2c(=S)c3ccccc3[nH]c12 | -15% (inactive) | –
CC(C)SC(=N)N | 13.8% (inactive) | –
COc1cc(C)c(Br)cc1S(=O)(=O)NCc1ccccc1 | – | 4.47 µM (active)
O=C1c2ccccc2-c2ccc(NC(=O)[C@H]3CCCC[C@@H]3C(=O)O)cc21 | -17.3% [at 11.4 µM] (inactive) | –

— PubChem BioAssay AID1851 (National Center for Advancing Translational Sciences (NCATS), 2009)
